# Measurements published in PMC7862700, “An all-to-all approach to the identification of sequence-specific readers for epigenetic DNA modifications on cytosine”.
# Columns and labels:
# Assay in all cases: DAPPL (digital affinity profiling via proximity ligation, sequencing); 10 mM Tris-HCl pH 7.5, 50 mM NaCl, 1 mM DTT, 4% glycerol, room temperature, 30 min; GST-TFs on glutathione beads, 16-mer random dsDNA library, 0.1% formaldehyde crosslink after washing; high values mean tight binding
# Settings in all cases: protein: recombinant; tags: N-terminal GST; dsDNA, one strand shown
# FLI1 = biological target: T1, FLI1 (Homo sapiens, UniProt Q01543 1-452)
# T1 sequence: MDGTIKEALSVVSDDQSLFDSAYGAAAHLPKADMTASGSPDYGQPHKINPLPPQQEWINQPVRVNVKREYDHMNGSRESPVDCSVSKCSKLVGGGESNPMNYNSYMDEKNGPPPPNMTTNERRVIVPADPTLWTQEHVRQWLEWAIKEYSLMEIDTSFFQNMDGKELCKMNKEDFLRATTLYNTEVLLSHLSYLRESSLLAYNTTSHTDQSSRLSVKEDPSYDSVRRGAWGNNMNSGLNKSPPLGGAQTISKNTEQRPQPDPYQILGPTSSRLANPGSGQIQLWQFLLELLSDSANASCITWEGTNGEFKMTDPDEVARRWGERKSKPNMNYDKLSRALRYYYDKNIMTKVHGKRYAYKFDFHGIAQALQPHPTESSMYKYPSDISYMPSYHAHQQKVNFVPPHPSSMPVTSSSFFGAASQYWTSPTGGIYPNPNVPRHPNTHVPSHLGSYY
# How it was run: (§1)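 Human transcription factors were made in yeast as GST fusions, captured on glutathione beads and barcoded with DNA. With a tag-only sample included, the pool was incubated with 200 nmole of a random double-stranded 16-mer DNA library in Tris/NaCl/DTT/glycerol buffer at room temperature for 30 min, then crosslinked with 0.1% formaldehyde after washing, ligated by proximity, amplified and sequenced. For binding signal, each hexamer's read frequency for a factor is divided by its frequency for the tag-only sample.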
# ELK1 = biological target: T2, ELK1 (Homo sapiens, UniProt P19419 1-428)
# T2 sequence: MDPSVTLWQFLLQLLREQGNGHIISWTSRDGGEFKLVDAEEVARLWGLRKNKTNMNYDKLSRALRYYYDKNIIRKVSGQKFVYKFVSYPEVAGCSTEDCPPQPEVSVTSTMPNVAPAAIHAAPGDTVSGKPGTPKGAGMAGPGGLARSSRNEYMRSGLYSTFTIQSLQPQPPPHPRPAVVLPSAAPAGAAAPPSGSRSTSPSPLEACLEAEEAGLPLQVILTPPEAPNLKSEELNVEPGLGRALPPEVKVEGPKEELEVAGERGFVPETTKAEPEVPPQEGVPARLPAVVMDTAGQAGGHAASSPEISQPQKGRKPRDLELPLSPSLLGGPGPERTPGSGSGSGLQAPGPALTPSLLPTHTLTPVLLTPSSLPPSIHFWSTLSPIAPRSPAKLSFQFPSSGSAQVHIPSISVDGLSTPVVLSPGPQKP
# How it was run: as §1
# GABPA = biological target: T3, GABPA (Homo sapiens, UniProt Q06546 1-454)
# T3 sequence: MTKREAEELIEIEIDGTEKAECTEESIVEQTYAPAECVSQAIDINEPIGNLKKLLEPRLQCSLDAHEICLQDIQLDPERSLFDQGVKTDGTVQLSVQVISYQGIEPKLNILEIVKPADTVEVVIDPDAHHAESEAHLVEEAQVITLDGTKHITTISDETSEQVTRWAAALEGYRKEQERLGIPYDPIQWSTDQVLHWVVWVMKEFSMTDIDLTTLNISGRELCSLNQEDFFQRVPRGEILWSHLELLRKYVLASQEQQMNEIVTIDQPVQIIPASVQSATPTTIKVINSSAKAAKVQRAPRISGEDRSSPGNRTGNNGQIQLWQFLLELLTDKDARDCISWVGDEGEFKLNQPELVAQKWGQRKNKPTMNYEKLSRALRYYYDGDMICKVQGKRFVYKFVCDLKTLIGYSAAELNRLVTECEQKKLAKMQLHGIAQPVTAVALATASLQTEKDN
# How it was run: as §1
# ERG = biological target: T4, ERG (Homo sapiens, UniProt P11308 1-479)
# T4 sequence: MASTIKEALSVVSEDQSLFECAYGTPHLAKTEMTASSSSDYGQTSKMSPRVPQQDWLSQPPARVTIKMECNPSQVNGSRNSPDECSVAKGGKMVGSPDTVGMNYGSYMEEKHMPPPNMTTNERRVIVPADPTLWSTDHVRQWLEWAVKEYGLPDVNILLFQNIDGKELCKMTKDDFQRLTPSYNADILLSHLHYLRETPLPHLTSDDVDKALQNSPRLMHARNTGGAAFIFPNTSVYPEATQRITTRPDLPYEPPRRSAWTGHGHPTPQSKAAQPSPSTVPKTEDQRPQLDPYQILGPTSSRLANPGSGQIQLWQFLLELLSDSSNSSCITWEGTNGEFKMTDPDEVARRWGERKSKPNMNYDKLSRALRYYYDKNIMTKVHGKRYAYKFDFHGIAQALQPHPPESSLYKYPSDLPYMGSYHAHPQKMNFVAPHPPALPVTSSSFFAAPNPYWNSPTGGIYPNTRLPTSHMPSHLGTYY
# How it was run: as §1
# ELF1 = ELF1 (Homo sapiens, UniProt P32519 1-619)
# How it was run: as §1
# EHF = biological target: T5, EHF (Homo sapiens, UniProt Q9NZC4 1-300)
# T5 sequence: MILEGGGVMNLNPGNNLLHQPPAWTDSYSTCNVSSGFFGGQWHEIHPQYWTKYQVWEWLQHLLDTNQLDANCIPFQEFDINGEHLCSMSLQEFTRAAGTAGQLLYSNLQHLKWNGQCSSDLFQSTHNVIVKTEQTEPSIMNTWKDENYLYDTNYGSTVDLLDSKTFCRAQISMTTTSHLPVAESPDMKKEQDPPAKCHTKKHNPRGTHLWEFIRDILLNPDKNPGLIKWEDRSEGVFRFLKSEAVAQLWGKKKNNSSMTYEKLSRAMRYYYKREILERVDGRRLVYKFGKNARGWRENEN
# How it was run: as §1
# SPI1 = SPI1 (Homo sapiens, UniProt P17947 1-270)
# How it was run: as §1
# SPIB = SPIB (Homo sapiens, UniProt Q01892 1-262)
# How it was run: as §1
# ELK3 = biological target: T6, ELK3 (Homo sapiens, UniProt P41970 1-407)
# T6 sequence: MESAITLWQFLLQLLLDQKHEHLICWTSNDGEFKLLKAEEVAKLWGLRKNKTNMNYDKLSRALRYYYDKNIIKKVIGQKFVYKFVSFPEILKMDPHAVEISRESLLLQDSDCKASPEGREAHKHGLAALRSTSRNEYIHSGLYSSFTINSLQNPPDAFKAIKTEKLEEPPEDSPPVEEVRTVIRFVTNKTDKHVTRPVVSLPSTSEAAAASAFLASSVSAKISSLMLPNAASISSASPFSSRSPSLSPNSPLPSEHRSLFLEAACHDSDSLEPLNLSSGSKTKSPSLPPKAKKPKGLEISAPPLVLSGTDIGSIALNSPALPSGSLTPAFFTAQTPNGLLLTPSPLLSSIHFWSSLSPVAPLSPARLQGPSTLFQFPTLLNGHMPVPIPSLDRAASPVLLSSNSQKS
# How it was run: as §1
# Sequence of SPIB (Q01892 whole entry): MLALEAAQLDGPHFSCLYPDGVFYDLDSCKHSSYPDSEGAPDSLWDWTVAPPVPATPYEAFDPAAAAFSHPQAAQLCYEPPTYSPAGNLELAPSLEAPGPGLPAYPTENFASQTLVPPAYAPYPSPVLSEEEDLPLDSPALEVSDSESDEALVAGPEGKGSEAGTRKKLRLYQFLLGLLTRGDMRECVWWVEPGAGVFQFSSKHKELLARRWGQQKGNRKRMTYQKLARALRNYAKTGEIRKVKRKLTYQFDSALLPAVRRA
# Sequence of ELF1 (P32519 whole entry): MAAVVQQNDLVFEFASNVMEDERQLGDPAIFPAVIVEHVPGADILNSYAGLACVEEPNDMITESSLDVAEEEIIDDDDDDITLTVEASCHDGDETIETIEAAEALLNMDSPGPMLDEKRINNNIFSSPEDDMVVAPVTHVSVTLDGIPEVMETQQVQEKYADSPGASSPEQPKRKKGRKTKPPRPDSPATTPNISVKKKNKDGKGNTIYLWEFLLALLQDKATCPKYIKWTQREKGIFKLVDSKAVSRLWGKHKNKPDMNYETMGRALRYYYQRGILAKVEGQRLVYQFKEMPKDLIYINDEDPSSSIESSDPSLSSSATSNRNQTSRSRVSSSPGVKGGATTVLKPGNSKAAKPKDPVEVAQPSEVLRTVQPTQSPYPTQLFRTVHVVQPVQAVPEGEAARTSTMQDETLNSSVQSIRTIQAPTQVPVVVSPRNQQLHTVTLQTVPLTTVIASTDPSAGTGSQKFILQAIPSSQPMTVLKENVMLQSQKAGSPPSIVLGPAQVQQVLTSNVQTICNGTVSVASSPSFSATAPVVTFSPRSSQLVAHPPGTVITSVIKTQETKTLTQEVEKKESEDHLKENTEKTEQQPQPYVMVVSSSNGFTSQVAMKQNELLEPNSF
sequence,measurement,setting,value
CTCGCT,binding signal,FLI1,"1.81 fold enrichment (6-mer frequency, TF over GST control)"
same,binding signal,ELK1,"1.67 fold enrichment (6-mer frequency, TF over GST control)"
same,binding signal,GABPA,"1.72 fold enrichment (6-mer frequency, TF over GST control)"
same,binding signal,ERG,"1.63 fold enrichment (6-mer frequency, TF over GST control)"
same,binding signal,ELF1,"1.75 fold enrichment (6-mer frequency, TF over GST control)"
same,binding signal,EHF,"1.6 fold enrichment (6-mer frequency, TF over GST control)"
same,binding signal,SPI1,"1.54 fold enrichment (6-mer frequency, TF over GST control)"
same,binding signal,SPIB,"1.81 fold enrichment (6-mer frequency, TF over GST control)"
same,binding signal,ELK3,"1.41 fold enrichment (6-mer frequency, TF over GST control)"
